The whole screen tested about 420,000 compounds, of which about 50,000 (12%) were called active. About 26% were inconclusive and are not listed. The sample as a whole holds a higher share of actives than the screen did. Unmarked numbers belong to inactive results. Calls come from the whole dose curve; as a rule, active = well fitted inhibition curve with a large enough effect; inconclusive = small, poorly fitted or top-dose-only effect; inactive = flat fitted curve, though single readings scatter.
experiment: qHTS for Inhibitors of human tyrosyl-DNA phosphodiesterase 1 (TDP1): qHTS in cells in presence of CPT; settings: chicken DT40 Tdp1-/-;hTDP1 cells + 20 nM CPT, ATP luminescence, 48 h; series mostly up to 46.2 µM; activity change, negative = growth inhibition: at the top concentration; note: nearly all actives have a fitted effect of over 55% in size
Excerpt: Human tyrosyl-DNA phosphodiesterase 1 (TDP1) is a novel repair gene, and we propose to use it as a new target for anticancer drug development. TDP1 is not an essential protein, but under treatment with topoisomerase I poison (camptothecin: CPT), TDP1 works as a critical factor for cell survival. To directly identify novel TDP1 inhibitors active in a cellular environment, we have knocked-out the Tdp1 gene in chicken DT40 cells (Tdp1-/-) and generated a complemented counterpart cells that contains a stable transfection of the human TDP1 gene (Tdp1-/-;hTDP1 cells). For the primary screen, Tdp1-/-;hTDP1 cells will be exposed to small molecules in the presence or absence of CPT, and their growth kinetics will be evaluated after 48 hours by measuring ATP activity. […] The hit compounds will then be evaluated in the presence or absence of CPT using Tdp1-/- cells. […] In tertiary assays, biochemical gel-based assays will be used to assess whether the hit compounds specifically target TDP1. To this end, we have screened this cell line against the MLSMR in two primary screens. In one screen we add CPT and in the other we screen in the absence of CPT; this AID represents the screen where CPT was present. NIH Chemical Genomics Center [NCGC] NIH Molecular Libraries Probe Centers Network [MLPCN] MLPCN Grant: MH095538 Assay Submitter (PI): Yves Pommier, NCI
DT40-hTDP1 cells with 20 nM Camptothecin (add 20 microL of 1 mM CPT stock in 1 L of cell culture medium) were dispensed at 400 cells/5microL/well in tissue culture treated 1536-well white wall/solid bottom assay plates (Greiner Bio-One North America, NC, U.S.A.) using a Multidrop Combi 8 channel dispenser (Thermo Fisher, Waltham, MA, USA). 23 nL compounds and controls were transferred using the pin tool (Kalypsys, San Diego, CA, USA) to the assay plates. The assay plates were then incubated at 37 masculineC for a minimum 48 hr. Three microL of Cell Titer Glo solution was added to the plates and incubated at RT in dark for 30 min. Luminescence was read using ViewLux (Perkin Elmer) with 1 sec exposure slow speed, high gain and 2x binning.
% is set by controls: 0 for no effect and ±100 for the full control effect; potency is the fitted concentration of half-maximal effect.

| Compound | activity change, negative = growth inhibition | Potency |
| --- | --- | --- |
| C/C(CC(=O)Nc1ccc(N(C)C)cc1)=N\NC(=O)c1ccccc1F | -17.5% | – |
| COc1cccc(NC(=O)CN(C)C(=O)c2cc(C3CC3)nn2-c2ccccc2)c1 | -10.6% | – |
| COc1cccc(/C=N/Nc2ccc(Cl)nn2)c1 | -1.57% | – |
| CC(=O)Nc1ccccc1OC(C)C(=O)N1CCC(C)CC1 (stereo not given) | -10.5% | – |
| O=C1CCC(C(=O)N2CCC(O)(c3ccccc3)CC2)CN1CCc1ccccc1 (stereo not given) | -4.28% | – |
| O=C(NCc1ccccn1)C1CCN(S(=O)(=O)c2ccc(Br)cc2)CC1 | -7.15% | – |
| Cc1ccc(C)c(NC(=O)CCC(=O)N/N=C2/CC(=O)CC(C)(C)C2)c1 | -5.64% | – |
| COc1cc(C(O)c2nc(-c3cccc(C(=O)O)c3)cs2)ccc1F (stereo not given) | 7.12% | – |
| CCn1cc(/C=C(\NC(=O)c2ccc(C)cc2)C(=O)NCCN2CCOCC2)c2ccccc21 | -28.7% | – |
| CC1=C(C(=O)Nc2cccc(C(=O)NCC(C)c3ccccc3)c2)SCCO1 (stereo not given) | – | 16.4 µM (active) |
| O=C(c1cccs1)N1CCN(Cc2ccc3c(c2)OCO3)CC1 | -18.3% | – |
| CCc1noc(C)c1C(=O)N1CCN(S(=O)(=O)c2cccc(C(F)(F)F)c2)CC1 | 0.576% | – |
| CCC(C)(C)C1CCC(=NNC(=O)c2ccc(Br)o2)CC1 (stereo not given) | -18.5% | – |
| O=C(CCNC(=O)c1ccc(Br)cc1)NCCCc1ccccc1 | -23.6% | – |
| CC12CCC(=O)N1C(C(=O)Nc1ccc(F)c(F)c1F)CS2 (stereo not given) | – | inactive |
| COc1ccccc1OCC(=O)Nc1ccccc1C(=O)NC1CC1 | 17% | – |
| CCOc1ccc(S(=O)(=O)N2CCC(C(=O)OCc3ccc(OC)cc3)CC2)cc1 | -15.7% | – |
| Cn1cccc1C(=O)N1CCC2(CC1)CN(c1cccc(-c3ccccc3)c1)C2 | – | 18.4 µM (active) |
| CCC(C)(C)NC(=O)C(c1ccc(O)cc1)N(Cc1ccco1)C(=O)CCC(=O)Nc1ccccn1 (stereo not given) | -11.3% | – |
| CCOc1ccc(-c2cc3nc(C4CCN(C(=O)OC(C)(C)C)CC4)c(C(=O)Nc4cccc(CC)c4)cn3n2)cc1 | – | 23.1 µM (active) |
| CCOC(=O)N1CCN(C(=O)CNC(=O)Cc2ccc(Cl)cc2)CC1 | -8.62% | – |
| CCCCn1nc(C(=O)N2CCc3ccccc32)c2ccccc2c1=O | – | 18.4 µM (active) |
| O=C(COc1ccc(-n2cnnn2)cc1)Nc1ccccc1Cl | -7.88% | – |
| COc1ccc(CCNC(=O)c2ccccc2-c2ccccc2C(=O)O)cc1OC | 31.5% | – |
| Cc1ccc(S(=O)(=O)CC(=O)Nc2nnc(C)s2)cc1 | 10.5% | – |
| CC1(c2ccccc2)NC(=O)N(CC(=O)Nc2cc(Cl)ccc2N2CCOCC2)C1=O (stereo not given) | -0.724% | – |
| COc1cc2c(cc1OC)C(=O)NCC(C)(C)O2 | -1.92% | – |
| Cc1cccc2c(=O)cc(CSc3ccccc3NC(=O)C(C)C)[nH]c12 | -5.53% | – |

| Compound | activity change, negative = growth inhibition | Potency |
| --- | --- | --- |
| CCOC(=O)c1ccc2c(c1)nc(C)n2CC | -27.8% | – |
| O=C(CCc1ccc(S(=O)(=O)N2CCOCC2)cc1)OCC(=O)c1ccc(Br)cc1 | 9.72% | – |
| CCCCN(C(=O)c1ccc2ccccc2c1)c1c(N)n(CCCC)c(=O)[nH]c1=O | -20.9% | – |
| COc1ccc(C)cc1N1C(=O)[C@@H]2C[C@H]1CN2Cc1cccc(OC)c1O | -12.7% [at 9.04 µM] | – |
| CCc1ccccc1NC(=O)NCCN1CCCCC1 | -12.2% | – |
| Cc1cccc(-c2cnc(C(O)c3ccc4ccccc4c3)[nH]2)c1 (stereo not given) | – | 20.6 µM (active) |
| c1cncc(-c2nnc3n2C2(CCCCC2)Cc2ccccc2-3)c1 | -13.9% | – |
| Cc1ccc(-c2cc(C(=O)NN)n[nH]2)o1 | -2.74% | – |
| COC(=O)c1ccccc1SC1CC(=O)N(c2cccc(C)c2)C1=O (stereo not given) | – | 9.2 µM (active) |
| Cc1ccccc1C1=N/C(=C/c2cccnc2)C(=O)O1 | -27.4% | – |
| O=C1CCC[C@@H]2CC(N3CCCCC3)C[C@@H]3CCN1[C@H]23 (stereo not given in full) | 0.158% | – |
| O=C(Nc1ncccc1O)c1ccc(S(=O)(=O)N2CCCC2)cc1 | – | 14.6 µM (active) |
| CCOC(=O)CSC1=C(C#N)C(c2sccc2C)CC(=O)N1 (stereo not given) | – | 3.55 µM (active) |
| O=C(CCCCCNC(=O)c1ccccc1)N/N=C/c1ccccc1 | -4.67% | – |
| COCc1ccc(C(=O)NC2CC(C)(C)Cc3c2cnn3-c2ccc(C)cc2)o1 (stereo not given) | -24.3% | – |
| CCCC12CN3CC(CCC)(CN(C1)C3c1c[nH]c3ccc(OC)cc13)C2=O (stereo not given) | – | 18.4 µM (active) |
| COc1ccc(C)cc1NC(=S)N1CCOCC1 | 4.73% | – |
| CN(C)CCn1c2c(c(SCC(=O)Nc3ccccc3C(F)(F)F)nc1=O)CCCC2 | -2.77% | – |
| CC(Oc1ccccc1F)C(=O)NN (stereo not given) | -0.304% | – |
| COc1ccccc1C(=O)NCCC(=O)NCC(c1ccco1)N1CCCCC1 (stereo not given) | -7.77% | – |
| C[C@@H]1CN([C@@H](C)CO)C(=O)CCCn2cc(nn2)CO[C@H]1CN(C)S(=O)(=O)c1ccc(-n2cccn2)cc1 | -1.95% | – |
| O=C(NCc1ccc(Cl)c(Cl)c1)c1cccnc1 | -25.4% | – |
| Cc1cc(C)cc(NC(=O)Cn2cnc3c(nnn3Cc3ccc(F)cc3)c2=O)c1 | -5.08% | – |
| COc1ccc(S(=O)(=O)N2CCN(c3cnccn3)CC2)cc1 | -12.7% | – |
| CC(C)(C)c1ccc(SCCc2ccncc2)cc1 | – | 18.4 µM (active) |
| CC(=O)Nc1ccc(NC(=O)CCN2C(=O)C3CC=CCC3C2=O)cc1 (stereo not given) | -8.73% | – |
| CCNC(=O)CC1C(=O)N(c2ccc(OC)cc2)C(=O)N1CCOC (stereo not given) | -3.13% | – |
